# PubChem BioAssay (NCI)
# The panel holds about 83,000 compounds, 20% with a hit somewhere; the sample as a whole holds those more often.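 Negative percent growth values reflect cell death: -40 means 40% of the cells present at the start died, and -100 means all died.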 Values without a mark were called inactive. Active and inactive are the calls of the source. The calls were made as follows: active = growth percent below 10; inactive = the rest.
# System: HL-60(TB) leukemia
# Experiment: NCI-60 one-dose screen, 48 h (100 = growth as untreated, 0 = no growth, -100 = all killed)
# Settings: 10 µM unless noted
row,SMILES,growth
1,O=C1NC(=S)NC(=O)C1=Cc1cn(Cc2cn(Cc3cccc4ccccc34)nn2)c2ccccc12,106%
2,COc1cc2c(=O)n(CCN(C)C)c3c4cc5c(cc4ccc3c2cc1OC)OCO5,8.03% (active)
3,CCN1CCN(c2cc(C)c3cc(NC(=O)c4ccc(OC)c(OC)c4)ccc3n2)CC1,1.42% (active)
4,C[C@H](NC(=O)[C@@H]1CSSC[C@@H](NC(=O)Cc2nc3ccccc3cc2O)C(=O)NCC(=O)N1C)c1ccccc1,32.1%
5,C=CCN1C(=O)[C@]2(SC1=S)[C@H](c1cccc(Cl)c1)CN(C)[C@]21C(=O)NC2C=CC(Cl)=C[C@H]21 (some centres undefined),-39.8% (active)
6,N#Cc1c(-c2ccc(Cl)cc2)nc(NN=Cc2ccc[nH]2)nc1N1CCOCC1,2.28% (active)
7,C=C(C)[C@@H]1CC[C@]2(C(=O)O)CC[C@]3(C)[C@H](CC[C@@H]4[C@@]5(C)CCC(N)C(C)(C)[C@@H]5CC[C@]43C)[C@@H]12 (some centres undefined),-45.5% (active)
8,S=C1SCN(Cc2cccs2)CN1Cc1cccs1,91%
9,N#CC1=C(N)Oc2c(ccc3ccccc23)C1c1cccs1 (centres undefined),-29.6% (active)
10,C=CCSSc1ncnc2c1ncn2C1OC(CO)C(O)C1O (centres undefined),21.5%
11,CC(C)NCC(O)COc1ccc(CC(N)=O)cc1 (centres undefined),101%
12,COc1ccc(/C=C2/C(=O)Nc3cc(Cl)c(-c4csc(N)n4)cc32)cc1,8.08% (active)
13,COc1ccc(C(=O)c2cc(C)c(OC)c(C)c2)c(OC)c1NC(C)=O,-26.3% (active)
14,COc1ccccc1C(=O)Nc1cccc(NC(=O)c2ccoc2C)c1,-18.3% (active)
